High-throughput results (PubChem)
Only a selection was taken, and hits are over-represented in it overall.
Sm TGR inh – qHTS Assay for the Inhibitors of Schistosoma Mansoni Peroxiredoxins. Schistosoma mansoni thioredoxin glutathione reductase (TGR), Q962Y6. purified TGR, DTNB reduction, TNB absorbance 405 nm. Potency, µM (series often up to 114 µM), for the others: at the top dose activity change, negative = inhibition, usual class: inhibitors. 3% of 360,000 active; note: potency is the fitted concentration of half-maximal effect; % is set by controls: 0 for no effect and ±100 for the full control effect; nearly all actives have a fitted effect of over 60% in size
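Kinetic colorimetric format: TGR-catalysed, NADPH-driven DTNB reduction monitored via TNB absorbance. Enzyme dispensed at 20 nM; compound exposure 15 min at room temperature before reaction start.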
Giardia FBPA inh – qHTS Assay for Inhibitors of Fructose-1,6-bisphosphate Aldolase from Giardia Lamblia; Potency, µM (doses to about 59.6 µM), for the others: top-dose activity, negative = inhibition, usual class: inhibitors; 0.71% of 290,000 active; A8B2U2; purified Giardia FBPA; note: potency is the fitted concentration of half-maximal effect; % is set by controls: 0 for no effect and ±100 for the full control effect; nearly all actives have a fitted effect of over 55% in size
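Giardia FBPA (40 nM reagent) was preincubated 10 min at RT with compound (up to 57.5 uM final), then substrate plus GAPDH/TPI/NAD/arsenate coupling system with diaphorase/resazurin was added; resorufin fluorescence (525/598 nm) was read after 20 min.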
Shiga toxin inh – A qHTS for Small Molecule Inhibitors of Shiga Toxin; Vero cells, Shiga toxin protein synthesis inhibition reporter; inhibition, % at 38.7 µM; 9.2% of 290,000 active; AID 2315, 2010; in the data active = inhibition mostly above about 28%, no sharp cut-off; inactive = mostly below about 43%; note: 0% is about no effect
LmPK inh – qHTS Assay for Inhibitors of Leishmania Mexicana Pyruvate Kinase (LmPK) | Q27686 | purified LmPK, Kinase-Glo ATP luminescence, 1 h | Potency, µM (doses to about 57.5 µM), inactives show top-dose activity change, negative = inhibition, hits mostly inhibitors | 0.37% of 290,000 active | AID 1721, 2009; note: potency is the fitted concentration of half-maximal effect; % is set by controls: 0 for no effect and ±100 for the full control effect
Target sequence (Q27686 whole entry, looked up): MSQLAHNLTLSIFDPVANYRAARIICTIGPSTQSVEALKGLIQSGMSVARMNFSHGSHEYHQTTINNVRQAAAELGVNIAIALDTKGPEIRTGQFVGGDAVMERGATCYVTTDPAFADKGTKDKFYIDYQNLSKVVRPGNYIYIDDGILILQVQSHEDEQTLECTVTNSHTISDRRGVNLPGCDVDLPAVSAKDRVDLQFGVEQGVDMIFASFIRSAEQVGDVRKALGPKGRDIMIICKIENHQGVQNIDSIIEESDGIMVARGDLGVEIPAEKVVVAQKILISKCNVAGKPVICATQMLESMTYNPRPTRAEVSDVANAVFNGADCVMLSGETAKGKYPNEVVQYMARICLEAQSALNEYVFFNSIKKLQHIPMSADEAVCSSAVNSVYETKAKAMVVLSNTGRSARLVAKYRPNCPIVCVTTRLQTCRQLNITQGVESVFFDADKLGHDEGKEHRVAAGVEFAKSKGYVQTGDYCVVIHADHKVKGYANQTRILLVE
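In 50 mM imidazole pH 7.2 with 7 mM MgCl2, LmPK (0.1 nM) turned over PEP (0.5 mM) and ADP (0.1 mM) for 1 h at room temperature. Luciferase read-out of ATP.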
TbPYK inhibitor – qHTS of Trypanosoma Brucei Inhibitors. pyruvate kinase (Trypanosoma brucei), Q57TT1. TbPYK enzyme, Kinase-Glo Plus ATP luminescence, 45 min. Potency, µM (highest dose often 76.8 µM), without a hit: at the highest dose activity, negative = inhibition, usual class: inhibitors. 0.12% of 410,000 active; note: potency is the fitted concentration of half-maximal effect; % is set by controls: 0 for no effect and ±100 for the full control effect; nearly all actives have a fitted effect of over 50% in size
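Glycolytic pyruvate kinase of T. brucei was incubated with substrate, test compound and 130 uM ADP for 45 minutes at room temperature. Luminescent Kinase-Glo Plus signal was measured after 10 minutes.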
Cycloheximide cs – Cycloheximide Counterscreen for Small Molecule Inhibitors of Shiga Toxin; cell reporter, cycloheximide protein synthesis inhibition counterscreen; max response, %; 12% of 300,000 active; in the data active = max response mostly above about 13%, no sharp cut-off; inactive = mostly below about 14%; note: read at 38.3 µM for the half of the compounds with a filed dose; 0% is about no effect
Active calls of the source: *; i = inactive; ? = inconclusive; . = no result given; [ ] = remark or other dose. Unless noted, calls come from the whole dose curve; as a rule, active = well fitted curve in the direction sought with a large enough effect; inconclusive = small, poorly fitted or top-dose-only effect, or another doubt; inactive = no such curve, though single readings can be large; an effect the other way counts as inactive or inconclusive.

SMILES | Sm TGR inh | Giardia FBPA inh | Shiga toxin inh | LmPK inh | TbPYK inhibitor | Cycloheximide cs
C=CCC(=O)N1CCC(n2nccc2NC(=O)c2ccc3c(c2)OCO3)CC1 | . | . | . | . | -14% | .
O=C(Nc1ccc(NC(=O)c2ccc([N+](=O)[O-])o2)cc1Cl)c1ccco1 | -2% | 8% | -4 | -6% | -6% | -2
COc1ccc(NC(=S)Nc2cccc([N+](=O)[O-])c2)cc1 | 20µM* | -4% | -4 | 6% | 1% | 8
Cc1nnc(SCC2=C(C(=O)O)N3C(=O)C(NC(=O)COc4ccc(F)cc4)C3SC2)s1 (configuration not stated) | 14µM* | . | . | . | -19% | .
Cc1cccc(NC(=O)CCn2cnnn2)c1C | 6% | . | . | . | 6% | .
N/C(=N\OC(=O)c1cccc(Br)c1)c1ccc(Br)cc1 | 6% | 0% | 0 | 0% | 2% | -1
Cc1ccccc1NC(=O)Cn1cc(S(=O)(=O)N2CCCC2)c(S(=O)(=O)N2CCCC2)c1 | 1% | . | . | . | -6% | .
CCOC(=O)c1c(NC(=S)NC)sc2c1CC(C)(C)SC2 | 10µM* | 1% | -9 | -9% | ? | -5
O=C(Nc1cc(Br)ccc1O)c1cc(-c2ccccc2)on1 | -19% | 3% | 27 | 0% | 0% | 14*
Cc1cc(CN2CCC(n3nccc3NC(=O)c3ccccc3Cl)CC2)cc(C)c1O | 45µM* | . | -3 | 2% | -2% | -2
CNc1cnn(-c2ccc(C)cc2)c(=O)c1Cl | 9% | 5% | 81* | -4% | -13% | 40*
O=C(NN1CCOCC1)c1cccc(COc2cccc(Br)c2)c1 | 11% | 2% | 61 | 11% | -3% | 16*
CC(=O)c1ccc(-c2nnc(CCC(=O)N(C)Cc3c(C)nc4ccccn34)o2)s1 | -33% | -1% | 29 | -4% | 10% | 7
Cc1cccc(CNC(=O)c2sc(=O)n(Cc3ccc(S(C)(=O)=O)cc3)c2C)c1 | . | . | . | . | 3% | .
CCOc1ccccc1N1CSC2=C(C#N)C(c3c(OC)ccc4ccccc34)CC(=O)N2C1 (configuration not stated) | 13µM* | 6.3µM* | 1 | 4% | 3.5µM* | 1
CN1CCN(C(=O)C2CCC(=O)N(CCc3cccc(F)c3)C2)CC1 (configuration not stated) | -32% | . | -6 | -7% | 1% | 0
CCN1CCN(C(CCc2ccccc2)C(=O)NC2CCCCC2)CC1 (configuration not stated) | . | . | . | . | 2% | .
CCc1ccc2oc(C(=O)Nc3nc(-c4ccc(F)cc4)ns3)c(C)c2c1 | 4% | . | . | . | 0% | .
Cc1ccc(C(=O)Nc2cc3[nH]c(=O)oc3cc2C)cc1 | 8% | -5% | 24* | -3% | 10% | 11
Cc1ccccc1-c1noc(-c2ccccc2C(=O)NCc2ccco2)n1 | 13µM* | 0% | 60* | 2% | -11% | 18*
COc1ccc(NC(=S)Nc2ccccn2)cc1 | ? | -6% | 135* | 0% | -1% | 46*
Nc1nc2ccccc2n1/N=C/c1ccc(Br)cc1 | 2% | -13% | 93* | 1% | -1% | 43*
COc1cccc(CC2(CO)CCCN(Cc3ccccc3-c3ccco3)C2)c1 (configuration not stated) | 50µM* | -7% | 12 | 11% | 0% | -3
Cc1[nH]cnc1CSCCN | 4%[11.4 µM] | -11% | -6 | 16% | 1% | -3
CCOc1ccc(N(C(=O)CC(C)C)S(=O)(=O)c2ccc3c(c2)oc(=O)n3C)cc1 | 5% | . | . | . | 0% | .
SMILES | Sm TGR inh | Giardia FBPA inh | Shiga toxin inh | LmPK inh | TbPYK inhibitor | Cycloheximide cs
Cc1ccc(Nc2nc3ccccc3c(=O)s2)cc1 | 0% | -3% | 26 | 8% | -2% | -3
COC(=O)c1cc2c(s1)-c1ccc(OC)cc1CC2 | 7% | -7% | 115* | -19% | 1% | 55*
CCCCS(=O)(=O)c1oc(-c2ccc(F)cc2)nc1S(=O)(=O)c1ccc(C)cc1 | 3.2µM* | . | . | . | 8% | .
CCc1nn(CC(=O)NC2CC2)c(=O)c2cc3ccccc3n12 | 3% | . | . | . | 0% | .
Cc1ccc(Cn2c(C(=O)NCCCN3CCOCC3)cc3sccc32)cc1 | -16% | 3% | -9 | 4% | 0% | -4
CCOC(=O)COc1ccc(/C=C2\C(=O)NC(=S)N(c3ccc(OC)cc3)C2=O)cc1OC | 14µM* | -3% | -16 | 15% | ? | -6
CCOC(=O)CCn1nc(-c2ccccc2)cc1N | 9% | 5% | 39* | -1% | 1% | 35*
CCOC(=O)C1Oc2ccccc2C(c2ccccc2)=C1C(C)=O (configuration not stated) | . | 10%[89.2 µM] | i | . | . | 4
O=c1oc(-c2ccc(Br)cc2)nc2ccccc12 | -10% | 1% | . | -1% | -6% | 26*
COc1cccc(/C=N/N=C(\N)c2nonc2N)c1O | -5% | 0% | 116* | -8% | 1% | 35*
Cc1cc(C)c(Cn2c(=O)n(CCC(=O)NCCc3ccccc3)c(=O)c3ccccc32)c(C)c1 | -2% | . | . | . | -6% | .
Cc1ccc2occ(CN3CCN(Cc4ccccc4)CC3)c(=O)c2c1 | -13% | -11% | 61* | -1% | . | 42*
O=C(NNc1ncnc2c1cnn2-c1cccc(Cl)c1)c1ccco1 | -7% | 7% | 23 | 2% | -16% | 9
CCOC(=O)Cc1csc(NC(=O)c2ccco2)n1 | 2% | -10% | 50* | -7% | -5% | 50*
Cc1ccc2[nH]c(=S)n(-c3cccnc3)c(=O)c2c1 | 9% | -2% | -26 | 0% | -15% | -1
O=C(/C=C/c1ccccc1)Nc1sc2c(c1C(=O)O)CCC2 | ? | ? | 41* | 3% | -8% | 25*
CC(C)Cc1nn2c(=O)cc(COC(=O)c3ccccc3NC(=O)c3cccs3)nc2s1 | -8% | . | . | . | -6% | .
COC(=O)CSc1nc2c(c(-c3ccco3)c1C#N)CCCC2 | 3.2µM* | -29% | 2 | -3% | ? | 9
O=C(CN1C(=O)NC2(CCCC2)C1=O)OCCOc1ccc(Cl)cc1Cl | 0% | . | . | . | 2% | .
COc1ccc(NC(=O)C(C)n2nnc3sc(-c4ccccc4)cc3c2=O)cc1Cl (configuration not stated) | -9% | . | . | . | -7% | .
COc1cc([C@@H]2c3cc4c(cc3C(OC3OC5COC(C)OC5C(O)C3O)C3COC(=O)[C@@H]32)OCO4)cc(OC)c1O (some centres not stated) | . | 0% | . | . | . | .
O=C(Nc1ccn(CCCNC2CCN(Cc3ccccc3)CC2)c(=O)n1)OCc1ccccc1 | . | . | . | . | -10% | .
